Assay outcomes (PubChem)
A selection: hits, their analogues and other compounds. The true share with any hit is near 2.5%.
Cruzain noTriton = qHTS Assay for Promiscuous and Specific Inhibitors of Cruzain (without detergent); Cruzipain (Trypanosoma cruzi), P25779; purified cruzain, Z-FR-AMC fluorescence, no detergent; Potency, µM, without a hit: max response, negative = inhibition, usual class: inhibitors; hit rate 2.3% among 200,000;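 further: plate controls were enzyme without inhibitor for no effect and buffer without enzyme for full effect; nearly all actives have a fitted effect of over 40% in size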
Target sequence (P25779 123-467 limits assumed): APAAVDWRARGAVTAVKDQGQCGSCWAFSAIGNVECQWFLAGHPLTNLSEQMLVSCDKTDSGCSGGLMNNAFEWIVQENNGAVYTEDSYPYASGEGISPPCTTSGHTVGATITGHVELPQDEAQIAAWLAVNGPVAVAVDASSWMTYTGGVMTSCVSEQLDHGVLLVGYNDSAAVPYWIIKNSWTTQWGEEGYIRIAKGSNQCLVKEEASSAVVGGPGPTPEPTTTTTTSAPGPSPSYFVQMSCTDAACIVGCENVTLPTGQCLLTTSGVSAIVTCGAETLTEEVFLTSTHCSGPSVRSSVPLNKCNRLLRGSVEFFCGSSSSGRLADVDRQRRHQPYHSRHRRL
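Detergent-free condition (0.00005% Triton X-100) in acetate buffer pH 5.5 with DTT. 1.5 nM enzyme and compound were pre-mixed 15 min, then 2 uM Z-FR-AMC substrate added; reaction progress from fluorescence change between first and third reads (60 s).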
Cruzain inh Det = qHTS Assay for Promiscuous and Specific Inhibitors of Cruzain (with detergent); purified cruzain, Z-FR-AMC fluorescence, 0.01% Triton; Cruzipain (Trypanosoma cruzi), P25779; hit rate 0.43% among 200,000; Potency, µM, without a hit: max response, negative = inhibition, hits mostly inhibitors;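 further: plate controls were neutral wells for no effect and buffer without enzyme for full effect; nearly all actives have a fitted effect of over 40% in size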
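Enzyme 1.5 nM, Z-FR-AMC 2 uM, NaOAc 100 mM pH 5.5, DTT 5 mM, Triton X-100 0.01%; 15 min RT compound preincubation; kinetic ex360/em450, 60 s delta.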
Starred values were filed as active, the others as inactive; ? = inconclusive. The call rests on the fitted dose curve; in most records, active means well fitted curve in the direction sought with a large enough effect; inconclusive means small, poorly fitted or top-dose-only effect, or another doubt; inactive means no such curve, though single readings can be large; an effect the other way counts as inactive or inconclusive. Potency means the concentration at half of the fitted maximal effect.

SMILES	Cruzain noTriton	Cruzain inh Det
CCN(CC)S(=O)(=O)c1ccc2c(c1)N(CC(=O)Nc1cccc(C)c1C)C(=O)C1CCCN21 (centres undefined)	?	-4%
CCN(CC)S(=O)(=O)c1ccc(NC(=O)c2cc3ccc4cccnc4c3[nH]2)cc1	-26%	-12%
CCOC(=O)N1CCN(C(=O)c2ccc3c(=O)n(CCC4=CCCCC4)c(=S)[nH]c3c2)CC1	?	-7%
CC(C)COc1ccc(C(=O)Nc2cc3nn(-c4ccccc4)nc3cc2Cl)cc1	-5%	0%
Nc1nonc1-c1nc2ccccc2n1Cc1ccccc1	-15%	-7%
CCc1nn2c(=O)cc(COC(=O)c3ccccc3NC(=O)COc3ccc(F)cc3)nc2s1	15%	1%
COc1ccc(-c2csc3nc(-c4cccnc4)nc(N4CCC(C(N)=O)CC4)c23)cc1OC	?	25µM*
NC(=S)N/N=C/c1ccccc1OCc1cccc(Cl)c1	?	-24%
CCOc1ccc(C(=O)Nc2nnc(SCc3cc(=O)c4cc(C)ccc4[nH]3)s2)cc1	-4%	3%
NC(=S)N/N=C/c1ccc2ccccc2c1	0.79µM*	2.2µM*
CCOC(=O)c1ccc(N2CCN(c3cc(C)ccc3C)CC2)c(NC(=O)Nc2ccc(Cl)cc2)c1	?	2%
COc1ccc(NC(=O)c2ccc(-c3nc(COc4ccccc4)c(C)o3)cc2)cc1	2%	-2%
CCOC(=O)c1ccc(N2C(=O)c3n[nH]c(-c4cccs4)c3C2c2ccc(C)cc2)cc1 (centres undefined)	-8%	-2%
CN(C)S(=O)(=O)c1cccc(NC(=S)NN=C(Cc2ccccc2)Cc2ccccc2)c1	32µM*	-3%
Cc1nc2[nH]c(=O)[nH]c(=O)c2[nH]1	-12%	10%
CCOc1ccc(N2C(=O)C3C(C2=O)C3(c2ccccc2)c2ccccc2)cc1 (centres undefined)	-10%	-5%
Cc1ccc(S(=O)(=O)N2CCCc3cc(NC(=O)c4ccc(C(C)(C)C)cc4)ccc32)cc1	3.2µM*	4%
CC(=O)N1CCC2(CCCN(c3cccc(-c4ccccc4)c3)C2)CC1	?	-12%
COCCN1CCn2c(nc3cc(NC(=O)c4cccs4)ccc32)C1	3%	5%
Cc1ccc2c(CC(=O)N3CCc4ccccc43)coc2c1	0%	-10%
CCOC(=O)c1c(NC(=O)CS(=O)(=O)c2ccc(C)cc2)sc2c1CCCCC2	4µM*	-8%
CCOC(=O)c1ccc(NC(=O)c2cc3c([nH]c2=O)CC(c2ccccc2)CC3=O)cc1 (centres undefined)	5%	1%
CC(C)C(=O)NNC(=O)CSc1nc(C2CCCCC2)nc2ccccc12	-8%	2%
Cc1cccc(NC(=O)c2cc3c([nH]c4ccccc43)c(C)n2)c1C	?	0%
C/C=C/C(=O)OCC(=O)Nc1nc2ccc(C)cc2s1	20µM*	0%
SMILES	Cruzain noTriton	Cruzain inh Det
Cc1cc(Br)ccc1NC(=O)c1cc2c(s1)-c1ccccc1SC2	7.9µM*	-7%
CCC(Cn1nnc2ccccc2c1=O)NC(=O)Nc1cccc(C)c1C (centres undefined)	-1%	-1%
Cc1nn(-c2ccccc2)c(C)c1/C=N/NC(=O)CSc1nc2ccccc2c(=O)n1-c1ccc(Br)cc1	16µM*	2%
COc1ccc(-c2cc(C(=O)Nc3cccc(C(C)=O)c3)no2)cc1OC	-10%	-1%
Cc1cccc(NC(=O)C2CCCC2)c1	9%	-1%
COCCc1nn2c(=O)cc(COC(=O)c3ccc4c(c3)OCO4)nc2s1	6%	-2%
C[C@@]1(C(NC(=O)c2ccccc2)c2ccc(-c3ccccc3)cc2)C[C@H]1C1CCCCC1 (some centres undefined)	10µM*	-3%
C[C@@H](CNC(N)=O)NC(N)=O	9%	-2%
CCCCc1nc(NCc2ccccc2)c(C#N)c2c1COC(C)(C)C2	25µM*	3%
Cc1ccc2nc(NC(=O)c3ccc(Cl)s3)sc2c1	13µM*	1%
Cc1sc2nc(C3CC3)nc(N3CCN(S(=O)(=O)c4ccc(F)cc4)CC3)c2c1C	16µM*	-2%
Cc1cc(C(F)F)n2nc(C(=O)Nc3ccc(C(C)C)cc3)nc2n1	5%	-3%
Cc1cc(-c2ccc(S(=O)(=O)Nc3cccc(Cl)c3C)cc2)on1	-12%	-9%
Cc1cc(C)c(-c2cc(NC(=O)CSc3nncn3C)n(-c3ccccc3)n2)cc1C	?	-3%
CC(=O)c1ccc(NC(=O)c2ccc(-c3nc(CSc4ccc(C)cc4)c(C)o3)cc2)cc1	?	-2%
O=c1c2ccc(Cl)cc2[nH]c(=S)n1CCC1=CCCCC1	20µM*	-1%
COC(=O)c1sccc1S(=O)(=O)N(CC(=O)NCc1ccc(C)cc1)c1ccc(Cl)cc1	20%	-3%
CCN(CC)CCC[C@H](C)Nc1c2ccc(Cl)cc2nc2ccc(OC)cc12	-6%	-4%
COc1cc(/C=N/NC(=S)N/N=C/c2cc(OC)c(OC)c(OC)c2)cc(OC)c1OC	?	14µM*
COc1cccc(/C=N/NC(=O)c2cc3cc([N+](=O)[O-])ccc3s2)c1O	10µM*	3.5µM*
O=C(c1ccc(Cl)cc1)[C@@H]1[C@@H]2C(=O)N(c3cccc4ccccc34)C(=O)[C@@H]2C2c3ccccc3C=NN21 (some centres undefined)	25µM*	0%
Cc1oc(-c2cccc(Cl)c2)nc1CSc1nnc(C)n2c1cc1occc12	-10%	1%
Oc1ccccc1C1=Nc2nc3ccccc3n2C(c2ccccc2)C1 (centres undefined)	25µM*	-5%
O=C(N/N=C/c1cccc([N+](=O)[O-])c1)c1cc(-c2ccc3c4c(cccc24)CC3)n[nH]1	7.9µM*	-5%
CN1CCc2nc3sc(C(=O)C45CC6CC(CC(C6)C4)C5)c(N)c3cc2C1	13µM*	?
SMILES	Cruzain noTriton	Cruzain inh Det
CN(C)CCCNCCCN	-1%	3%
C=CCSc1n[nH]c2nc3c(c(=O)n12)C1(CCCC1)Cc1ccccc1-3	10µM*	2%
O=C(NNc1nc(-c2ccccc2)cs1)c1ccccc1	?	-1%
O=C(Nc1ccccc1Cl)c1ccc(F)c(S(=O)(=O)NCc2ccc(Cl)c(Cl)c2)c1	?	-1%
CCCCNC(=O)c1cnn2c(C)c(Cc3c(F)cccc3Cl)c(C)nc12	11%	2%
O=C(COC(=O)/C=C/c1cccc(C(F)(F)F)c1)NC(c1ccccc1)c1ccccc1	16µM*	0%
CC(NC(=O)Cn1c(=O)oc2cc(S(=O)(=O)N3CCCC3)ccc21)c1ccccc1 (centres undefined)	?	1%
COc1cccc(-c2nccc(N(C)Cc3ccco3)n2)c1	-7%	-2%
CCC(C)NC(=O)c1nn(-c2ccc(C)cc2)nc1CO (centres undefined)	-2%	3%
CC(C)N=C(NC#N)SCc1ccc(F)cc1	9%	3%
C=CCn1c(-c2oc3nc(-c4ccccc4)cc(-c4ccccc4)c3c2N)n[nH]c1=S	25µM*	-11%
CCn1c2ccccc2c2nnc(SCCN3CCCCC3)nc21	-1%	-7%
COc1cc(/C=N/NC(=S)Nc2cccc(C(=O)O)c2)cc(OC)c1OC	-5%	-12%
CCOC(=O)c1ccc(N2C(=O)c3n[nH]c(-c4ccco4)c3C2c2ccc(OCC)cc2)cc1 (centres undefined)	14%	-29%
COc1ccc(CNC(=S)N/N=C/c2ccc(OC)c(OC)c2)cc1	10%	-6%
CCN(CC)c1ccc(C(=O)Nc2ccc3nc(N(CC)CC)cc(C)c3c2)cc1	-8%	-13%
